NOD2 RIPK2 PPI – inhibitors of human NOD2-RIPK2 interaction | 360,000 compounds, 0.38% hits | O43353 | inhibition, % at 4.98 µM | CHO BLA complementation NOD2-RIPK2, CCF4 ratio; in the data active = inhibition above about 21%
ANO1 block – inhibitors of mouse TMEM16A calcium-activated chloride channel; normalized B-score (activity score, 25-100; higher = stronger inhibition) at 10 µM; AID 588511; 310,000 compounds, 1.2% hits; Q8BHY3; HEK293 TMEM16A/YFP iodide influx fluorescence, ionomycin;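 active = ratio plate-corrected score three or more library SD toward inhibition, starting fluorescence score within five deviations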;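 note: score derived from kinetic fluorescence span divided by baseline fluorescence per well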
TLR9-MyD88 block – TLR9-MyD88 interaction inhibition; AID 504734; CHO BLA complementation TLR9-MyD88, CCF4 FRET ratio; 340,000 compounds, 0.21% hits; Q9NR96+Q99836; inhibition, % at 4.98 µM;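 active = inhibition above the mean over all tested compounds plus 3 SD, cut at about 21% in these data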
Target sequence (Q99836 whole entry, looked up): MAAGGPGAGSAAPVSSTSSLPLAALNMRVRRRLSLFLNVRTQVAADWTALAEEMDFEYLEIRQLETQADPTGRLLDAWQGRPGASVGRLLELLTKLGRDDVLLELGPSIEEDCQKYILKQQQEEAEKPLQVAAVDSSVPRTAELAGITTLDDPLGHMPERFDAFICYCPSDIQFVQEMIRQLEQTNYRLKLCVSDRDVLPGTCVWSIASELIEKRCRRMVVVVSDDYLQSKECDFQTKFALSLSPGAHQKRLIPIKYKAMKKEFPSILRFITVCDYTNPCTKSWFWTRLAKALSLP
Target sequence (Q9NR96 whole entry, looked up): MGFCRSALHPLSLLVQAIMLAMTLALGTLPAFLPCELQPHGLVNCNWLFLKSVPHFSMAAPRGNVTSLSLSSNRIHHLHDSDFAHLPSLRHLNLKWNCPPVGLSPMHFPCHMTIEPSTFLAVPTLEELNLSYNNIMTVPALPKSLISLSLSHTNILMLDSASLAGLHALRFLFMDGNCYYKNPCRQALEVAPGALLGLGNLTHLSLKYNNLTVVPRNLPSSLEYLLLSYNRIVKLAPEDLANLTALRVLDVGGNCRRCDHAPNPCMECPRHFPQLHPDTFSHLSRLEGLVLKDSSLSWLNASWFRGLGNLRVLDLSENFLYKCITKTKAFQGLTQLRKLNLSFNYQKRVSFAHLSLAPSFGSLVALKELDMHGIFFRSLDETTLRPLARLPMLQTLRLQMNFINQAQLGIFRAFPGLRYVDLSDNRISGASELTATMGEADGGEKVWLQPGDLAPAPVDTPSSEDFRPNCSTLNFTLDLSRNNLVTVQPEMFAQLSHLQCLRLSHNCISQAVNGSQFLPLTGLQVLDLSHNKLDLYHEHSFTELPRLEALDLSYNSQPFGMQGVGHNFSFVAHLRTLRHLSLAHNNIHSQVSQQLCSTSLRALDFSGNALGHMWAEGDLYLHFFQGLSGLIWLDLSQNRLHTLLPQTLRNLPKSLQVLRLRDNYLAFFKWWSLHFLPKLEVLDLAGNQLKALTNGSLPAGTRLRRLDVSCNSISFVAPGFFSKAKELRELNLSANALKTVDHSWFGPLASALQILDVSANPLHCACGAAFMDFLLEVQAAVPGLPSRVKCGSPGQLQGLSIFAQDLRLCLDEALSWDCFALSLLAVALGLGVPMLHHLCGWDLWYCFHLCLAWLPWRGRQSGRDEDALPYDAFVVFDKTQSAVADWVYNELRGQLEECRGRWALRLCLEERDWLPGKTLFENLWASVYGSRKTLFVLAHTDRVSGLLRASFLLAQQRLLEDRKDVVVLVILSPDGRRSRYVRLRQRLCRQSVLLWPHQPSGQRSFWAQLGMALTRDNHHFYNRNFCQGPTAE
TLR4-MyD88 BLA – blocks binding of human TLR4 to MyD88 | inhibition, % at 8.4 µM | AID 861 | HeLa CL3-4 TLR4/MyD88 BLA complementation, FRET ratio | 200,000 compounds, 0.18% hits; in the data active = inhibition above about 25%
GRK2 aptamer HTS – human GRK2 inhibition via aptamer displacement. P25098. bead flow cytometry, FAM-aptamer displacement from GRK2. inhibition of aptamer binding, % at 10 µM. 330,000 compounds, 0.59% hits. AID 488847;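 active = inhibition of aptamer binding above 40%, roughly 3 SD of noise, on plates passing a quality check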;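 note: median bead fluorescence of bound FAM aptamer so fluorescent compounds give negative values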
TMEM16A act – mouse TMEM16A channel activation, primary screen; Q8BHY3; 340,000 compounds, 0.3% hits; B-score at 10 µM; HEK293 TMEM16A/YFP-H148Q/I152L, iodide quench fluorescence; stronger effect = lower value;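 active = fluorescence-ratio B-score plate-corrected deviation score at least 3 library SD below zero, with starting fluorescence score within 5 deviations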;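 note: channel opened by trigger with iodide after compound preincubation; score built on the fluorescence ratio of max minus min over baseline; more negative score means more quench and so TMEM16A activation or potentiation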
Of the large screens only hits and unclear results are named; the others gave an inactive call. Rows were chosen to be rich in hits. Some 2.2% of all compounds tested hit in one or more screens of this group.

CN(C)C(=O)COC(=O)c1ccccc1OCC(=O)Nc1ccc(SC(F)F)cc1	none
CCOC(=O)c1cc2c(C)n(-c3ccc(C)cc3)c(C)c2ccc1=O	ANO1 block 100
CC(C)NC(=O)COc1coc(CN2CCN(c3ccccc3)CC2)cc1=O	none (no result: TLR4-MyD88 BLA)
CCc1ccc(CN(C)C(=O)c2cc(COc3c(F)cccc3F)on2)cc1	TMEM16A act -26.5
O=C(C(=O)N1CCCCC1)c1cn(CC(=O)N2CCCCCC2)c2ccccc12	none (no result: TLR4-MyD88 BLA)
Cc1cc(C)c2c(=O)n3c(nc2c1)C(Cc1ccc(O)cc1)NC(=O)c1cc2ccccc2cc1-3 (stereo unspecified)	none (no result: ANO1 block, TLR4-MyD88 BLA, GRK2 aptamer HTS, TMEM16A act)
CCCOc1ccc(C(=O)Nc2ccc(CN3CCOCC3)cc2)cc1	none (no result: TLR4-MyD88 BLA)
Cc1ccc(-c2csc(=Nc3cccnc3)n2CCCn2ccnc2)cc1C	ANO1 block 25 (no result: GRK2 aptamer HTS)
O=C(NCc1ccccc1)C(c1ccncc1)n1c(=O)c(-c2ccccc2)nc2ccccc21 (stereo unspecified)	none (no result: ANO1 block, TLR9-MyD88 block, TLR4-MyD88 BLA, GRK2 aptamer HTS, TMEM16A act)
COc1ccccc1NC(=O)CCc1nnc2ccc(N3CCC4(CC3)OCCO4)nn12	none (no result: TLR4-MyD88 BLA)
Cc1cc(-n2c(C)cc(C(=O)CSc3nc4ccccc4c(=O)n3Cc3ccco3)c2C)no1	TMEM16A act -9.1
O=C(C(Cl)c1ccccc1)N1CCOCC1 (stereo unspecified)	none (no result: TLR4-MyD88 BLA)
O=C(COC(=O)c1ccco1)Nc1ccc([N+](=O)[O-])cc1Cl	TMEM16A act -25.7 (no result: ANO1 block, TLR4-MyD88 BLA)
NC(=S)N/N=C1\CC(n2nnn(-c3cccc(Cl)c3)c2=S)C2COC1O2 (stereo unspecified)	TMEM16A act -5.65
COc1cc(/C=C2/CC/C(=C/c3ccc(O)c(OC)c3)C2=O)ccc1O	TMEM16A act -12.9 (no result: TLR4-MyD88 BLA)
CN(Cc1cccc2ccccc12)C(=O)c1cc(COc2c(F)cccc2F)on1	none
Cc1cncc(NCc2cccc(Cl)c2)n1	none (no result: ANO1 block, TLR9-MyD88 block, TLR4-MyD88 BLA, GRK2 aptamer HTS, TMEM16A act)
O=C(Nc1ccccc1)C1CC(=O)N(C2CCCCC2)C1 (stereo unspecified)	TMEM16A act -7.73
COc1cc(C2CC(=O)c3c([nH]c(C(=O)OCCOC(C)C)c3C)C2)cc(OC)c1OC (stereo unspecified)	ANO1 block 100
COCCNC(=O)C1(C)CCCN(C(=O)c2cc(C)oc2C)C1 (stereo unspecified)	none (no result: ANO1 block, TLR9-MyD88 block, TLR4-MyD88 BLA, GRK2 aptamer HTS, TMEM16A act)
Cc1cc(F)ccc1C(O)c1ncc(-c2cccc3ccccc23)[nH]1 (stereo unspecified)	none (no result: ANO1 block, TLR9-MyD88 block, TLR4-MyD88 BLA, GRK2 aptamer HTS, TMEM16A act)
O=C(COC(=O)c1cc(S(=O)(=O)N2CCCC2)ccc1O)Nc1ccc(SC(F)F)cc1	TMEM16A act -26.2 (no result: ANO1 block, TLR4-MyD88 BLA)
Cc1ccc(NC(=O)CN(C)C(=O)C2COc3ccccc3O2)cc1 (stereo unspecified)	none
CN(C)Cc1c(O)ccc2c(-c3ccccc3)cc(=O)oc12	none
COc1ccccc1N1CCN(C(=O)CCC(=O)Nc2nnc(CC(C)C)s2)CC1	none (no result: TLR4-MyD88 BLA)
Cc1nn(-c2ccccc2)c(C)c1NC(=O)COc1ccc(Br)cc1Cl	ANO1 block 25
CCOc1cc(O)c(-c2[nH]ncc2-c2nc(C)cs2)cc1CC	ANO1 block 25 (no result: TLR4-MyD88 BLA)
O=C(c1ccc(COc2ccc(Cl)cc2)o1)N1CCN(Cc2ccc3c(c2)OCO3)CC1	ANO1 block 25
COc1ccc(CCN(Cc2cc3cccc(C)c3[nH]c2=O)C(=O)NC2CCCCC2)cc1OC	none
Cn1c(=O)c([N+](=O)[O-])c(N2CCSCC2)c2ccccc21	none (no result: TLR4-MyD88 BLA)
O=C(O)/C=C\C(=O)Nc1ccc(N2CCN(c3ccc(F)cc3)CC2)cc1	none
COc1ccc(Cc2nc(C(=O)Nc3ccc(Cl)cc3)cs2)cc1	ANO1 block 100
C=C(C)C1Cc2c(C)nn(-c3ccccc3)c2C1 (stereo unspecified)	none
Cc1nn(-c2cc(C(F)(F)F)ccc2Cl)c2nc(C(Cl)(Cl)Cl)[nH]c(=O)c12	ANO1 block 100 (no result: TLR4-MyD88 BLA)
Cc1ccc(S(=O)(=O)N2CCC(=O)N(C(COCc3cccc(C(F)(F)F)c3)Cc3ccccc3)CC2)cc1 (stereo unspecified)	TMEM16A act -19.3 (no result: GRK2 aptamer HTS)
CCOc1ccc(S(=O)(=O)NCc2ccncc2)cc1	ANO1 block 25
Cc1ccccc1C(=O)NNC(=S)NC(=O)c1ccc(Cl)cc1Cl	ANO1 block 100
C#CCOCCOCCOCCNc1nc(N2CCN(C(=O)CCCCCCCCCCNC(=O)[C@H](CCCCN)n3cc(CCCC(=O)O)nn3)CC2)nc(N2CCN(C(=O)CCCCCCCCCCNC(=O)[C@H](CCCN=C(N)N)n3cc(C[C@@H](C)CC)nn3)CC2)n1	ANO1 block 100, TMEM16A act -15.9 (no result: TLR4-MyD88 BLA)
C#CCOCCOCCOCCNc1nc(N2CCN(C(=O)[C@H](CCCCN)n3cc(CCCC)nn3)CC2)nc(N2CCN(C(=O)[C@H](Cc3ccc(O)cc3)n3cc(CCO)nn3)CC2)n1	GRK2 aptamer HTS 47.0
NS(=O)(=O)c1ccc(NC(=O)CN2CCCN(S(=O)(=O)c3ccc(F)cc3)CC2)cc1	TMEM16A act -7.78
CCCCCNC(=O)C(C1CC1)n1c(=O)c(-c2ccccc2)nc2ccccc21 (stereo unspecified)	none (no result: ANO1 block, TLR9-MyD88 block, TLR4-MyD88 BLA, GRK2 aptamer HTS, TMEM16A act)
Cc1ccc(OCCNC(=O)CCNC(=O)c2ccc(Cl)cc2)cc1	TMEM16A act -25.9 (no result: ANO1 block, TLR4-MyD88 BLA)
CN(CC(=O)NCCc1ccccc1)S(=O)(=O)c1cccs1	TMEM16A act -5.4
CC(C)Cn1c(N)c(C(=O)COC(=O)C2CC(=O)N(Cc3ccccc3Cl)C2)c(=O)n(C)c1=O (stereo unspecified)	TMEM16A act -4.62
Cn1cnc(S(=O)(=O)Nc2ccc(OC(F)(F)F)cc2)c1	none
Cn1nc(C(C)(C)C)c(NC(=O)c2cccs2)c1C(C)(C)C	none (no result: TLR4-MyD88 BLA)
C#CCOCCOCCOCCNc1nc(N2CCN(C(=O)CCCCCCCCCCNC(=O)Cn3cc(C[C@@H](C)O)nn3)CC2)nc(N2CCN(C(=O)CCCCCCCCCCNC(=O)[C@H](CCCCN)n3cc(C[C@@H](C)CC)nn3)CC2)n1	NOD2 RIPK2 PPI 24.1 (no result: TLR4-MyD88 BLA)
CCCCCCCCN1C(=O)[C@H](CC(=O)N2CCN(C(=O)OCC)CC2)C[C@@]2(C(=O)OC)CCCCC=C12	none (no result: ANO1 block, TLR9-MyD88 block, TLR4-MyD88 BLA, GRK2 aptamer HTS, TMEM16A act)
Cc1c(C)c2c(c(C)c1O)CCC(C)(C(=O)O)O2 (stereo unspecified)	none (no result: TLR4-MyD88 BLA)
COc1cccc(NC(=O)NNC(=O)CCc2ccc(O)c(O)c2)c1	none (no result: TLR4-MyD88 BLA)
FC(F)(F)c1cnc(NNC(=S)Nc2ccc(Cl)cc2)c(Cl)c1	ANO1 block 25
CC1(C(=O)NS(=O)(=O)c2cccc(Cl)c2)CCN1C(=O)C1CCCCC1 (stereo unspecified)	none (no result: ANO1 block, TLR9-MyD88 block, TLR4-MyD88 BLA, GRK2 aptamer HTS, TMEM16A act)
COC(=O)c1cc(NC(=S)Nc2cc(Cl)cc(Cl)c2)cc(C(=O)OC)c1	ANO1 block 100
O=C(Cn1c(=O)oc2ccccc21)Nc1ccc(S(=O)(=O)N2CCCCC2)cc1	TMEM16A act -6.45

From PubChem BioAssay
